Measurements published in PubChem BioAssay (Tox21).
Inconclusive results are not listed. Calls of active or inactive are those of the source. Calls follow the shape of the dose curve; as a rule, active = well fitted activation curve with a large enough effect in the repeat runs; inconclusive = weak or mixed curves; inactive = flat fitted curve, though single readings scatter.

Experiment: A CellTox Green Cytotoxicity Assay to monitor cytotoxicity in HEK293 cells - 32 hour (AID 1224881); also: nearly all actives have a fitted effect of over 40% in size
Settings: CellTox Green fluorescence; series mostly up to 76.8 µM; cytotoxicity increase: at the top concentration
Excerpt: National Center for Advancing Translational Sciences [NCATS]
NIH Chemical Genomics Center [NCGC]
U.S. Environmental Protection Agency [EPA]
National Institutes of Environmental Health Sciences [NIEHS]
National Toxicology Program [NTP]
Cell-based models are critical for drug discovery. Determining the natural cytotoxic effects resulting from test compounds is an essential research activity. A CellTox Green Cytotoxicity Assay to monitor cytotoxicity in real time of continues cell culture during 40 hours of the compound treatment was used to screen Tox21 10K library compounds in Hek293 cells. CellTox Green Cytotoxicity Assay is a nonlytic, homogeneous, biofluorescent method to measure cytotoxicity in cell culture after experimental manipulation. The assay system uses a proprietary asymmetric cyanine dye that is excluded from viable cells but preferentially stains the dead cell's DNA. […] Viable cells produce no appreciable increases in fluorescence. Therefore, the fluorescence signal produced by the binding interaction with dead cell DNA is proportional to cytotoxicity.
The mixture of Hek293 cell suspension and reagents were dispensed at 600cells/6 ul/well in 1536-well tissue culture treated black solid bottom plates using a Multidrop dispenser. After the assay plates were incubated at a 37 C/5% CO2 incubator for 5 hours, 23 nL of compounds dissolved in DMSO, positive and negative controls was transferred to the assay plate by a pintool work station. The plates were incubated at 37 C for 40 hours. The fluorescence intensity were measured at 0h, 8h, 16h, 24h, 32h and 40h time points using ViewLux plate reader during compound treatment.
% is scaled to controls: 0 for no effect and ±100 for the full control effect; potency is read from the fitted curve at half-maximal effect.

Row | SMILES | cytotoxicity increase | Potency
1 | CCC=CC#N | -3.01% (inactive) | 
2 | Cc1ccc(Cl)c(Nc2ccccc2C(=O)O)c1Cl | -11.9% [at 35.3 µM] (inactive) | 
3 | Nc1cccc2c1CN(C1CCC(=O)NC1=O)C2=O (stereo not given) | -9.16% [at 35.3 µM] (inactive) | 
4 | CCC(OCCCOC)OC(C)=O (stereo not given) | -1.05% (inactive) | 
5 | C1COC1 | -8.64% (inactive) | 
6 | CCCCCCC(C)(C)C(=O)O | 17.8% (inactive) | 
7 | CCOC(=O)c1ccccc1C(=C1C=C(Br)C(=O)C(Br)=C1)c1cc(Br)c(O)c(Br)c1 | 5.79% [at 35.3 µM] (inactive) | 
8 | CN1C(=O)c2ccccc2C1=O | -29.3% (inactive) | 
9 | Cc1ccccc1N=C(N)Nc1ccccc1C | 0.27% (inactive) | 
10 | CC(C)C(O)(c1ccc(OC(F)(F)F)cc1)c1cncnc1 (stereo not given) | 6.32% (inactive) | 
11 | O=C(O)CCCCCCCCCCCBr | 0.267% (inactive) | 
12 | CC(C)(c1ccccc1)c1ccccc1 |  | 51.1 µM (active)
13 | Cc1cc(C)c(N)cc1C | -15.4% (inactive) | 
14 | CCCCCCCC/C=C\CCCCCCCCO | 0.166% (inactive) | 
15 | Cc1ccc(C(C)(C)O)cc1 | -8.09% (inactive) | 
16 | O=C1c2ccccc2C(=O)C1(O)O | 0.58% (inactive) | 
17 | O=C(O)c1ccc(OCCCOc2ccc(C(=O)O)cc2)cc1 | 7.38% [at 35.3 µM] (inactive) | 
18 | N#CCCN(CCO)CCO | -8.01% (inactive) | 
19 | Nc1nnc(-c2ccc([N+](=O)[O-])o2)o1 | 0.575% (inactive) | 
20 | CCOC(=O)c1ccc(C#Cc2ccc3c(c2)C(C)(C)CCS3)nc1 | 0.721% [at 35.3 µM] (inactive) | 

Row | SMILES | cytotoxicity increase | Potency
21 | COC(=O)CCS | -0.278% (inactive) | 
22 | COC(=O)CS | -0.477% (inactive) | 
23 | CCCCCCCCOc1ccc(C(=O)O)cc1 | -10.5% (inactive) | 
24 | CC(O)c1ccccc1 (stereo not given) | -1.45% (inactive) | 
25 | C[C@@H]1CC(=O)NN=C1c1ccc(NN=C(C#N)C#N)cc1 | -0.885% [at 35.3 µM] (inactive) | 
26 | CCC(=O)C1CC(C(C)C)CC=C1C (stereo not given) | 0.0944% (inactive) | 
27 | CCC1CO1 (stereo not given) | 3.43% (inactive) | 
28 | CC(=O)c1cc2ccccc2s1 | 3.49% [at 35.3 µM] (inactive) | 
29 | C=COCC(C)C | -37.9% (inactive) | 
30 | C=C(C)C(=O)OCCOCCOC(=O)C(=C)C | 2.38% (inactive) | 
31 | O=C(O)CCC(=O)C(=O)O | -2.19% (inactive) | 
32 | CN(C)CCN1C(=O)c2ccccc2N(C)c2ccccc21 | 0.563% [at 35.3 µM] (inactive) | 
33 | CN1CC(=O)N2[C@H](c3ccc4c(c3)OCO4)c3[nH]c4ccccc4c3C[C@@H]2C1=O | 4.02% [at 35.3 µM] (inactive) | 
34 | COc1ncnc(NS(=O)(=O)c2ccc(N)cc2)c1OC | -0.45% [at 35.3 µM] (inactive) | 
35 | CCOC(=O)[C@H](CCc1ccccc1)N[C@@H](C)C(=O)N(CC(=O)O)C1Cc2ccccc2C1 | 0.131% [at 35.3 µM] (inactive) | 
36 | CS(=O)(=O)c1ccc(-c2cn3ccccc3n2)cc1 | 1.13% [at 35.3 µM] (inactive) | 
37 | CC1(C)[C@H](C(=O)O)N2C(=O)C[C@H]2S1(=O)=O | 1.63% [at 35.3 µM] (inactive) | 
38 | CCCC(=O)C(=O)O | 20.4% (inactive) | 
39 | O=C(O)CCc1nc(-c2ccccc2)c(-c2ccccc2)o1 | -22% [at 35.3 µM] (inactive) | 
40 | FC(F)(F)c1ccccc1Cl | -11.5% (inactive) | 
